# In PubChem BioAssay AID623911 (Vanderbilt High Throughput Screening Facility, 2012):
# The whole screen tested about 2,100 compounds, of which about 770 (37%) were called active. The list shows a part of the results. A number with no mark means an inactive call.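 The calls were made as follows: active = by-eye trace score of 1 for enhancers or -1 for inhibitors, so actives lie on both sides (some results past the limit were not filed as active); inactive = score 0, or 3 fluorescent, or 4 baseline rise.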
# Molecular target: G protein-activated inward rectifier potassium channel 2 (Homo sapiens) + G protein-activated inward rectifier potassium channel 1 (Homo sapiens) (UniProt P48051+P48549)
# Sequence (P48051 whole entry, looked up): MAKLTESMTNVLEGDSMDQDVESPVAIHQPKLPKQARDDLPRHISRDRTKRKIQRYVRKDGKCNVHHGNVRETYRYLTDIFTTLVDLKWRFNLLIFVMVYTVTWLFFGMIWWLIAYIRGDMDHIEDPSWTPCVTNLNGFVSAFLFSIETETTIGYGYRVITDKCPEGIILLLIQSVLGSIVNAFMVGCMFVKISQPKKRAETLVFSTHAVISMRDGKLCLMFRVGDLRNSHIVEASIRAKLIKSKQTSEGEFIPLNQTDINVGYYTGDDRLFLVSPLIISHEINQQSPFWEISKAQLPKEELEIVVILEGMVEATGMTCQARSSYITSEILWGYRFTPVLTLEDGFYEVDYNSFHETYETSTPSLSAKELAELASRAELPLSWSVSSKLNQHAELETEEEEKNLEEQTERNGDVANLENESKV
# Sequence (P48549 whole entry, looked up): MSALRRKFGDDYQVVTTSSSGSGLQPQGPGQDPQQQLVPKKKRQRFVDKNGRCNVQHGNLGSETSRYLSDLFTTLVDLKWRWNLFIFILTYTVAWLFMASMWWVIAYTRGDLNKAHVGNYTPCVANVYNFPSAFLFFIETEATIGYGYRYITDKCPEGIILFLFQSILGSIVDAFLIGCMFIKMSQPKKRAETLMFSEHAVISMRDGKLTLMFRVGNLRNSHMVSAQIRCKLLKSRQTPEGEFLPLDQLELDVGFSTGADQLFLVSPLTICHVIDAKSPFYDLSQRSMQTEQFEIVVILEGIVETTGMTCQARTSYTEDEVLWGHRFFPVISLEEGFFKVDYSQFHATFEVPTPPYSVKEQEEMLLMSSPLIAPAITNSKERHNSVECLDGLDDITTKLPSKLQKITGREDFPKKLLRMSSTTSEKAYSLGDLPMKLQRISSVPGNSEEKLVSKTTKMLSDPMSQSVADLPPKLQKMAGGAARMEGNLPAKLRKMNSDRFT
# Experiment: GIRK1/2 thallium flux modulators, retest, confirmation, cell-based, HEK293 rmGlu8/hGIRK1/2, FluoZin-2 (AID 623911)
# Conditions: HEK293 rmGlu8/hGIRK1/2, thallium flux FluoZin-2; actives lie on both sides; glutamate co-added at its EC20 level
row,Compound,manual score
1,CCOC(=O)C1=NN(C(=O)c2ccccc2)C(O)(c2ccc(C)cc2)C1 (centres undefined),1 (active)
2,O=C(Cn1c(=O)[nH]c2ccsc2c1=O)NC1CCCCCC1,0
3,CC(=O)c1cccc(NC(=O)CCOc2ccccc2)c1,0
4,O=c1c2c(nc3c(-c4ccc(Cl)cc4)c[nH]n13)CCCC2,0
5,COC(=O)[C@H](CC(C)C)NC(=O)Nc1ccc2c(c1)OCCO2,0
6,CO/N=C(\Cn1ncc(N2CCCC2)c(Br)c1=O)c1ccc(Cl)cc1,-1 (active)
7,CCc1cc2cccc(C)c2nc1SCC(=O)c1ccc(NC(C)=O)cc1,0
8,O=C(Nc1ccc(OCC(=O)N2CCC(Cc3ccccc3)CC2)cc1)c1ccco1,0
9,CCOC(=O)C(CC)Sc1nnc(COc2ccc(C)cc2)n1-c1ccccc1 (centres undefined),-1 (active)
10,CCCCN(CCCC)C(=S)NC(=O)c1ccccc1Cl,1 (active)
11,Fc1cc(Br)ccc1NC(=S)NCCc1ccccc1,0
12,S=C(Nc1cccc(Cl)c1)Nc1ccccc1Oc1ccccc1,1 (active)
13,COC(=O)C1=NN(C(=O)c2ccc(Cl)cc2)C(O)(c2ccccc2)C1 (centres undefined),1 (active)
14,Cc1cccc2sc(NC(=O)Cn3cccc3)nc12,0
15,S=C(NN=C1CCCCCC1)Nc1ccc(Cl)cc1,0.5
16,COc1cc(NC(=O)CS(=O)(=O)c2ccc(C)cc2)cc(OC)c1OC,0
17,Clc1ccc(/C=N/Nc2nc(Cl)nc3ccccc23)cc1,0
18,CCN(CC)c1ccc2cc(C=O)c(=O)oc2c1,3
19,COC(=O)CSc1nc2ncccc2[nH]1,0
20,CCCN(CC1CC1)C(=S)Nc1ccc(Oc2ccccc2)cc1,1 (active)
21,CCc1ccc2c(c1)c(N=NC1=NC(=O)CS1)c(O)n2CC,1 (active)
22,O=C1c2ccccc2C(Nc2ccc3c(c2)OCCO3)N1Cc1ccccc1 (centres undefined),-1 (active)

row,Compound,manual score
1,COc1ccc(NC(=O)Nc2cc(C)ccc2OC)cc1,1 (active)
2,CCCCSc1nc(N)c(NC(=O)c2ccco2)c(=O)[nH]1,0
3,CCCCN(CCCC)C(=O)CSc1nnc2n(C)c(=O)c3c4c(sc3n12)CCCC4,-0.5
4,CC/C(=N\NC(=S)Nc1ccc(OC)cc1)c1ccc(OC(F)F)cc1,0
5,COc1ccc(C)cc1NC(=O)C(=O)NNC(=O)c1ccco1,1 (active)
6,O=c1c2ccccc2nc(SCc2cn3ccsc3n2)n1-c1ccc(F)cc1,0
7,CCN=c1scc(-c2ccco2)n1/N=C/c1ccc(O)cc1,0
8,O=C(Nc1ccccc1-c1nnn(CC(=O)N2CCc3ccccc3C2)n1)C1CCC1,0
9,Cc1ccc(-c2n[nH]c(=S)n2/N=C/c2ccc(C)s2)cc1,0
10,C/C(N)=C(/C#N)C(=O)CSc1nc2cc(Cl)ccc2c(=O)n1-c1ccc(C)cc1,0
11,FC(F)(F)c1cccc(NC(=S)NCc2ccccc2)c1,1 (active)
12,Cc1ccc(/C(O)=C2\C(=O)C(=O)N(c3cc(C)on3)C2c2cccc(Br)c2)cc1 (centres undefined),0
13,N#CC(c1cccc(Cl)c1)c1ccc2c(C(F)(F)F)cc(C(F)(F)F)nc2n1 (centres undefined),0
14,O=C(Oc1ccccc1)c1cccc(COC(=O)c2cnccn2)c1,0
15,O=C1C2C3C=CC(C3)C2C(=O)N1/N=C/c1cn(Cc2ccccc2)c2ccccc12 (centres undefined),0
16,O=C(NC(=S)N1CCN(c2ccc([N+](=O)[O-])cc2)CC1)c1ccc(F)cc1,1 (active)
17,COC(=O)c1c(NC(=O)CSc2nnc(-c3cccnc3)n2Cc2ccco2)sc(C)c1C,-0.5
18,S=C(Nc1ccccc1Oc1ccccc1)Nc1cccc(Cl)c1Cl,1 (active)
19,CC1=NN(c2ccccc2)C(=O)/C1=C\c1c(C)[nH]n(-c2ccccc2)c1=O,0
20,Cc1[nH]n(-c2ccccc2)c(=O)c1N=Nc1nccs1,1 (active)
21,CCCOc1ccc(/C=N/NC(=O)C(=O)Nc2ccccn2)cc1,0
22,CCc1sc(NC(=O)CN2CCOCC2)nc1-c1ccccc1,0

row,Compound,manual score
1,C=CCNc1nc(N2CCCC2)nc2ccccc12,-1 (active)
2,Cc1cc([N+](=O)[O-])ccc1NC(=S)NC(=O)Cc1ccccc1,0
3,CC(C)CNC(=S)NC(=O)c1ccc(Cl)cc1Cl,1 (active)
4,Cc1ccsc1/C=N/NC(=O)c1sccc1C,0
5,Cc1cnc(NC(=O)COc2ccccc2Cl)s1,0
6,CNC(=S)N/N=C1\C(=O)c2cccc3cccc1c23,1 (active)
7,CCCCOC(=S)NC(=O)c1sc2ccccc2c1Cl,1 (active)
8,C=CCOc1cccc(C2/C(=C(/O)c3ccc(C)cc3)C(=O)C(=O)N2CCN2CCOCC2)c1 (centres undefined),0
9,O=C1/C(=C/c2ccc(N3CCCC3)cc2)NC(=S)N1C1CC1,3
10,COc1ccccc1/C=C/C=N\N1CCN(Cc2ccccc2Cl)CC1,0
11,COc1ccc(C(=O)Nc2ccc(Oc3ncnc4sc(-c5ccccc5)cc34)cc2)cc1OC,0
12,O=C1NC(=S)/C(=C\c2ccc(-c3ccccc3Cl)o2)S1,3
13,CCC(CC)c1nnc(NC(=O)c2ccc3ccccc3n2)s1,0
14,Fc1ccc(/C=N/NC(=S)Nc2ccc(Cl)cc2)cc1F,0
15,SC(COCc1ccccc1)CN1CCN(Cc2ccc3c(c2)OCO3)CC1 (centres undefined),-0.5
16,S=c1[nH]nc(-c2cc3c(s2)-c2ccccc2CC3)o1,1 (active)
17,CCOC(=O)c1nn(-c2ccc(F)cc2)c(C)c1C(C)=O,0
18,CC1(C)CC2CC(C)(CN2c2ncnc3ccccc23)C1 (centres undefined),-1 (active)
19,S=C(Nc1cccc(Br)c1)c1ccccc1,0
20,CSc1nc(N2CCOCC2)c2c(c1C#N)CC(C)(C)OC2,-0.5
21,O=c1c2ccccc2[nH]c(=S)n1CCN1CCN(Cc2ccccc2)CC1,0
22,CCCN(CCC)CCCNC(=O)c1cc2c(=O)n(C)c3ccccc3c2n1C,-1 (active)

row,Compound,manual score
1,Cc1oc(-c2cccc(Cl)c2)nc1CN1CCC(C(=O)NCc2ccco2)CC1,-1 (active)
2,CC(/C=N/n1c(-c2ccco2)n[nH]c1=S)=C\c1ccccc1,0
3,Cc1sc2nc(C(C)C)nc(SCC(=O)N3c4ccccc4CC3C)c2c1C (centres undefined),1 (active)
4,COc1ccc(S(=O)(=O)N(CC(=O)N2CCN(c3ccccc3)CC2)c2ccccc2)cc1,0
5,COC(=O)COc1ccc(S(=O)(=O)Nc2ccccc2C(=O)OC)cc1,0
6,COc1ccc(OCC(=O)NC(=S)Nc2ccc(N3CCOCC3)c(Cl)c2)cc1,0
7,C=CCn1c(SCC(=O)Nc2sc(C)c(C)c2C(=O)OCC)nnc1-c1sc(N)nc1C,-1 (active)
8,CN(CC(=O)Nn1cnnc1)S(=O)(=O)c1ccc(Br)cc1,0
9,Cc1ccccc1-n1c(SCc2ccccn2)nc2n[nH]c(C)c2c1=N,0
10,C/C(=N\NC(=O)c1ccccc1)c1nc2ccccc2n1C,0
11,CN=C1c2c(-c3ccccc3)c3cc(OC)ccc3n2CCN1C,-1 (active)
12,CCOc1ccccc1-c1c2cc(O)c(=O)cc-2oc2cc(O)c(O)cc12,0
13,Cc1ccc(NC(=O)Cn2cccc2)cc1Cl,0
14,CC1CCC/C(=N\NC(=O)COc2ccc(Cl)cc2Cl)C1 (centres undefined),1 (active)
15,O=C(NC(=S)Nc1ccc(N2CCCCC2)c(Cl)c1)c1cccs1,0
16,CCOc1ccc(NC(=O)Nc2cccs2)cc1,1 (active)
17,O=C(Nc1ccncc1)c1ccc2c(c1)C(=O)N(C1CCCCC1)C2=O,0
18,Cc1ccccc1-c1nc(CN2CCC(C(=O)NCCCN3CC(C)CC(C)C3)CC2)c(C)o1 (centres undefined),-1 (active)
19,CCC1c2ccc(C)n2CCN1C(=O)Nc1ccccc1C(=O)OC (centres undefined),0
20,CC(C)CNC(=S)Nc1ccc(Oc2ccccc2)cc1,1 (active)
21,CCC1(C)OCC(Cn2c3ccccc3c3ccccc32)O1 (centres undefined),0
22,Cc1cc(CC(C)C)n(-c2nc3ccccc3c(=O)n2OCC(N)=O)n1,0

row,Compound,manual score
1,CCCCn1c(SCC(N)=O)nc2c(sc3ccccc32)c1=O,0
2,COc1ccccc1-n1cnnc1SCC(=O)c1cc(C)n(Cc2cccs2)c1C,-1 (active)
3,O=C(COC(=O)CCC1CCCC1)Nc1nc2c(F)c(F)c(F)cc2s1,0.5
4,Cc1ccc(OCC(=O)Nc2ccc(C)c(S(=O)(=O)N3CCCCC3)c2)c([N+](=O)[O-])n1,1 (active)
5,O=C(NNS(=O)(=O)c1ccccc1F)c1cccc(S(=O)(=O)N2CCOCC2)c1,0
6,Cn1cccc1-c1nc2ccc(NC(=O)c3cccs3)cc2[nH]1,0
7,Cc1cccc(C)c1NC1=NC(=S)N(c2ccc(N(C)C)cc2)C1(C)C,0
8,O=c1c2cc(Br)ccc2nc(-c2cccc(C(F)(F)F)c2)n1O,1 (active)
9,Cc1ccc(NC(=O)CN2c3cccc4cccc(c34)S2(=O)=O)cc1S(=O)(=O)N1CCOCC1,1 (active)
10,COc1ccccc1C(=O)NC(=S)NNC(=O)c1sc2ccccc2c1Cl,0
11,Cc1cc(C)nc(Sc2ncnc3sc4c(c23)CCC4)n1,0
12,O=C(Nc1nnc(-c2ccc(Cl)cc2)o1)C1=COCCO1,0
13,COc1ccc(NC(=O)Nc2ccccc2OC)cc1,0
14,CCCn1cc(NC(=O)c2cc(-c3ccccc3)on2)cn1,1 (active)
15,Cc1ccccc1Cn1cc(NC(=O)c2nc3ncccn3n2)cn1,0
16,Oc1ccccc1CNc1ccc(Br)cn1,0
17,COC(=O)c1ccccc1NC(=S)NC(=O)c1ccccc1,1 (active)
18,Cc1cccc2c1nc(-c1ccccc1)n1cnnc21,0
19,COc1ccc(OC)c(Nc2ncnc3c2cnn3-c2cccc(C)c2)c1,0
20,CCCCN1C(=O)c2ccccc2C1C(=O)NC1CCCC1 (centres undefined),0
21,Cc1ccc(CN2C3=NCCCN3c3ccccc32)cc1,-1 (active)
